Test results reported in PubChem BioAssay (Tox21).
Records with an inconclusive call do not appear. Active and inactive are the calls of the source. Unless noted, calls follow the shape of the dose curve; as a rule, active = well fitted curve in the direction sought with a large enough effect in the repeat runs; inconclusive = weak or mixed curves; inactive = no such curve, though single readings can be large; an effect the other way counts as inactive or inconclusive.

Key:
[1] = qHTS assay to identify small molecule antagonists of the androgen receptor (AR) signaling pathway using the MDA cell line in the presence of 0.5 nM R1881 - cell viability counter screen (AID 1259242); also: nearly all actives have a fitted effect of over 45% in size
How it was run: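 Concentration-response screen of compounds for toxicity in MDA-kb2 reporter cells: 16 hr at 37C with 0.5 nM R1881, endpoint live-cell protease fluorescence measured in the reporter wells.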

[2] = biological target: Androgen receptor (Homo sapiens) (UniProt P10275); test: qHTS assay to identify small molecule antagonists of the androgen receptor (AR) signaling pathway using the MDA cell line in the presence of 0.5 nM R1881 (AID 1259243); also: nearly all actives have a fitted effect of over 50% in size
Chain of Androgen receptor (Homo sapiens) (P10275 whole entry, looked up): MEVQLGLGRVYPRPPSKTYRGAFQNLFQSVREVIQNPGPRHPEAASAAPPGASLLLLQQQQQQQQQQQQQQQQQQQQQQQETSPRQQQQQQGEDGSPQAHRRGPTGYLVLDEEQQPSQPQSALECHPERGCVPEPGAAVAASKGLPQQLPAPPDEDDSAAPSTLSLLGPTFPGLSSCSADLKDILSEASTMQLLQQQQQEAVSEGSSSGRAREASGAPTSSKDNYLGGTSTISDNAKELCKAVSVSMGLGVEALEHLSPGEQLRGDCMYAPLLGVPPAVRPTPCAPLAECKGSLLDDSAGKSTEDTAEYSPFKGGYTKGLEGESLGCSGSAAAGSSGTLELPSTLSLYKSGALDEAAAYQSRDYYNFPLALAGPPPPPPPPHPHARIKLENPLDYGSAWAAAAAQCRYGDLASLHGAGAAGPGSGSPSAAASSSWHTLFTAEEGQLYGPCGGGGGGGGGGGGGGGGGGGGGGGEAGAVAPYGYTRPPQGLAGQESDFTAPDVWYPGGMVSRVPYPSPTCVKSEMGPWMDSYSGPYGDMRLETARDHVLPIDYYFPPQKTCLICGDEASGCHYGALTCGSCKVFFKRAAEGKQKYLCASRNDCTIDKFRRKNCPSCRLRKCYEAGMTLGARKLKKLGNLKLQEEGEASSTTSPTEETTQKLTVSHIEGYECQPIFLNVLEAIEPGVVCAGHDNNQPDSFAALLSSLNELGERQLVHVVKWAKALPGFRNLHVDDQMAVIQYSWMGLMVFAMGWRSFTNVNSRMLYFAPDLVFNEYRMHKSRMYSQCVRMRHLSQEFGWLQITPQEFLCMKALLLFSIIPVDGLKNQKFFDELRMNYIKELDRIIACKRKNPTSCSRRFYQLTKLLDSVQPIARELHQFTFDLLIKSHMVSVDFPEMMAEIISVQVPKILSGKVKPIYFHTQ
How it was run: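 With R1881 held at 0.5 nM (final), compound effects on MMTV-luciferase expression in MDA-kb2 cells were scored by luminescence after a 16 hr, 37C incubation.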

[3] = biological target: Estrogen receptor (Homo sapiens) (UniProt P03372); test: qHTS assay to identify small molecule antagonists of the estrogen receptor alpha (ER-alpha) signaling pathway using the BG1 cell line in the presence of 0.1 nM 17-beta-estradiol (AID 1259244); also: nearly all actives have a fitted effect of over 50% in size
Chain of Estrogen receptor (Homo sapiens) (P03372 whole entry, looked up): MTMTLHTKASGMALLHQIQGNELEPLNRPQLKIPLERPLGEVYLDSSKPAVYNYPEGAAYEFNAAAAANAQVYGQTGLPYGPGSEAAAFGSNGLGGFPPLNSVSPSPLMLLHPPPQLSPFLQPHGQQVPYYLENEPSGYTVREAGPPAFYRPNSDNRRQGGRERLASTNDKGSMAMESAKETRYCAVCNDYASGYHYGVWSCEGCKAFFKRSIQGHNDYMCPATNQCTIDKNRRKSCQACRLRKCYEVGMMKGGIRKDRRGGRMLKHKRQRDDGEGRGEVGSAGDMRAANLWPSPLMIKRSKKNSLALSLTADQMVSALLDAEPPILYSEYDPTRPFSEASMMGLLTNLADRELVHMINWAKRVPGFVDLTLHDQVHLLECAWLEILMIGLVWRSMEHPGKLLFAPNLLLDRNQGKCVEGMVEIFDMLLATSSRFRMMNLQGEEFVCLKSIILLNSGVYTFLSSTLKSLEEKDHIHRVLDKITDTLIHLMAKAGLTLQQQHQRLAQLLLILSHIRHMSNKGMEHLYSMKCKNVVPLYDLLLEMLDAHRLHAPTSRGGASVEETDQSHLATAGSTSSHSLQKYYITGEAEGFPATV
How it was run: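 Compounds were tested against 0.1 nM (final) 17beta-estradiol in VM7Luc4E2 cells, which express full-length ER-alpha and an ERE-luciferase reporter; luminescence was recorded following 22 h exposure.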

[4] = qHTS assay to identify small molecule HDAC inhibitors (AID 1259364);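 also: wild-type HCT-116 cells with endogenous class I/II HDAC activity; top concentration of the series differs between compounds; nearly all actives have a fitted effect of over 45% in size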
How it was run: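 Screening used wild-type human colon HCT-116 cells incubated overnight, dosed with compounds for 2 hours, and assayed with a homogeneous luminogenic HDAC I/II reagent for 30 minutes at room temperature.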

[5] = qHTS assay to identify small molecule HDAC inhibitors - cell viability counter screen (AID 1259365); also: series mostly up to about 92 µM; nearly all actives have a fitted effect of over 50% in size
How it was run: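 Measured quantity is CellTiter-Glo luminescence from wild-type HCT-116 cells after compound incubation of 2hr at 37C, 5% CO2; reagent developed 30min at room temperature.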

[6] = qHTS assay to identify small molecule agonists of the sonic hedgehog signaling (Shh) pathway - cell viability counter screen (AID 1259366); also: nearly all actives have a fitted effect of over 50% in size
How it was run: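 In quantitative high-throughput format, 3T3 Gli1-Luc cells were exposed to compounds for 24hr and multiplexed for viability using CellTiter-Fluor, incubated 1hr at 37C before the fluorescence read.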

[7] = qHTS assay to identify small molecule antagonists of the sonic hedgehog signaling (Shh) pathway - cell viability counter screen (AID 1259367); also: nearly all actives have a fitted effect of over 55% in size
How it was run: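 Tox21 library chemicals were tested on a Gli1-Luc NIH/3T3 clone (2,000 cells/well) stimulated by conditioned medium; viability was quantified as fluorescence from CellTiter-Fluor reagent added at 23 hr.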

[8] = qHTS assay to identify small molecule agonists of the sonic hedgehog signaling (Shh) pathway (AID 1259368; calls by dose curve;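 also: NIH/3T3-derived 3T3Gli1-Luc cells carrying a stable Gli1-driven firefly luciferase reporter; series mostly up to about 92 µM; nearly all actives have a fitted effect of over 15% in size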)
How it was run: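 Hedgehog pathway agonism scored by increased firefly luciferase luminescence in 3T3Gli1-Luc cells treated 24 hr at 37 C; detection used a 30 min room-temperature reagent incubation.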

[9] = qHTS assay to identify small molecule agonists of the androgen receptor (AR) signaling pathway in the presence of an antagonist - cell viability counter screen (AID 1259379);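 also: MDA-kb2 human breast cancer cells carrying an MMTV luciferase reporter; series mostly up to about 92 µM; nearly all actives have a fitted effect of over 25% in size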
How it was run: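 MDA-kb2 viability measured by CellTiter-Fluor fluorescence in the same wells as the luciferase signal; nilutamide 3.0uM final; 15-point compound titration; 16 hr at 37C.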

[10] = qHTS assay to identify small molecule agonists of the estrogen receptor beta (ER-beta) signaling pathway - cell viability counter screen (AID 1259380); also: nearly all actives have a fitted effect of over 30% in size
How it was run: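 Measured: luminescence from CellTiter-Glo after 30 min at room temperature, added to wells already read for the LiveBLAzer FRET reporter (2 hr substrate); ER-beta-UAS-bla HEK293T cells had 16 hr compound treatment at 37C, 5% CO2.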

[11] = biological target: Androgen receptor (Homo sapiens) (UniProt P10275); test: qHTS assay to identify small molecule agonists of the androgen receptor (AR) signaling pathway in the presence of an antagonist (AID 1259381; calls by dose curve; also: nearly all actives have a fitted effect of over 15% in size)
How it was run: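 Luminescent ONE-Glo read, 30min at room temperature, follows 16hr compound exposure (15 concentrations) of MDA-kb2 cells at 37C, 0% CO2, with nilutamide added at 3.0uM final.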

[12] = qHTS assay to identify small molecule antagonists of the estrogen receptor beta (ER-beta) signaling pathway - cell viability counter screen (AID 1259382); also: series mostly up to about 92 µM; nearly all actives have a fitted effect of over 55% in size
How it was run: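 Readout: luminescence, CellTiter-Glo, same wells as bla assay. System: ER-beta-UAS-bla GripTite HEK293T, 2% charcoal-stripped FBS. Exposure: compounds plus 1nM 17-beta-estradiol, 16 hr, 37C.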

[13] = biological target: Estrogen receptor (Homo sapiens) (UniProt P03372); test: qHTS assay to identify small molecule agonists of the estrogen receptor alpha (ER-alpha) signaling pathway in the presence of an antagonist (AID 1259383; calls by dose curve; also: top concentration of the series differs between compounds; nearly all actives have a fitted effect of over 15% in size)
How it was run: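 Quantitative HTS confirmation: compounds titrated at 15 concentrations onto estrogen-deprived VM7Luc4E2 cells carrying a four-ERE luciferase construct, with ICI-182,780 present at 10.0nM final. Signal is luminescence after 22hr exposure.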

[14] = qHTS assay to identify small molecule agonists or antagonists of the thyroid stimulating hormone receptor (TSHR) signaling pathway - wild type cell line counter screen (AID 1259384; calls by dose curve)
How it was run: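 Wild-type Hek293 cells, 800/well, 18 h at 37C, then compound with Ro20-1724 for 30 min RT. cAMP by HTRF (cAMP-d2/anti-cAMP cryptate), 1 h RT, fluorescence read. 15 concentrations, triplicates.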

[15] = biological target: Thyrotropin receptor (Homo sapiens) (UniProt P16473); test: qHTS assay to identify small molecule antagonists of the thyroid stimulating hormone receptor (TSHR) signaling pathway (AID 1259385; calls by dose curve; also: nearly all actives have a fitted effect of over 20% in size)
Chain of Thyrotropin receptor (Homo sapiens) (P16473 whole entry, looked up): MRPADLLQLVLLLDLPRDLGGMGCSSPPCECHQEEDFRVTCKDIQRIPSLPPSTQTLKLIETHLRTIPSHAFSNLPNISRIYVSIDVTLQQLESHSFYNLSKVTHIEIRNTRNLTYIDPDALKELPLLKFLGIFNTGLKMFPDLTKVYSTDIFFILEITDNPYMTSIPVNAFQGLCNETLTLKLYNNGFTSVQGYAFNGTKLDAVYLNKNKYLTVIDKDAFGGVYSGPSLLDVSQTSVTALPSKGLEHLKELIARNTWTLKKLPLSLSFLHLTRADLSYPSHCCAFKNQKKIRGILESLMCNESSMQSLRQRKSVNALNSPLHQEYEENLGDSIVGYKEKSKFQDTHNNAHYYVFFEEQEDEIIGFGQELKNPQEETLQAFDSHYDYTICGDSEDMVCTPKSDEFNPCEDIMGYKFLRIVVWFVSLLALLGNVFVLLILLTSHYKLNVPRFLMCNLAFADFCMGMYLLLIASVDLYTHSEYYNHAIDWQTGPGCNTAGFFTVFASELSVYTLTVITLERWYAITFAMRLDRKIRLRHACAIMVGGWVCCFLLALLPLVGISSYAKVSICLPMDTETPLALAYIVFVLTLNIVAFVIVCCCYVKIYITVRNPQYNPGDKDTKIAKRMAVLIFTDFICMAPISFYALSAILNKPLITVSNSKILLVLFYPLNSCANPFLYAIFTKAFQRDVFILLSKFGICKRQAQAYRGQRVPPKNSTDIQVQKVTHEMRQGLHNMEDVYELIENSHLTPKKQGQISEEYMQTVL
How it was run: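 TSHR-HEK293 cells (800/well) plated 18 h, then compounds with Ro20-1724 and TSH at 1.5 ng/mL final, 30 min at room temperature. cAMP quantified by HTRF (cAMP-d2/anti-cAMP-cryptate, 1 h); 15 concentrations in triplicate.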

[16] = qHTS assay to identify small molecule agonists of the estrogen receptor alpha (ER-alpha) signaling pathway in the presence of an antagonist - cell viability counter screen (AID 1259386);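 also: series mostly up to about 92 µM; cells exposed to compounds for 22 h at 37 °C before the viability read; nearly all actives have a fitted effect of over 30% in size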
How it was run: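 The test measures whether compounds kill ER-alpha reporter cells (VM7Luc4E2) under antagonist co-treatment (ICI-182,780, 10.0nM). Fluorescence from CellTiter-Fluor is read after a 22hr exposure.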

[17] = qHTS assay to identify small molecule antagonists of the sonic hedgehog signaling (Shh) pathway (AID 1259369; calls by dose curve; also: nearly all actives have a fitted effect of over 45% in size)
How it was run: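 NIH/3T3 stable Gli1-Luc clone, 2,000 cells/well, 4hr settle; cpd + conditioned medium 24hr; Luc reagent 30min RT; luminescence.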

[18] = biological target: Estrogen receptor beta (Homo sapiens) (UniProt Q92731); test: qHTS assay to identify small molecule agonists of the estrogen receptor beta (ER-beta) signaling pathway (AID 1259377; active = well fitted activation curve with a large enough effect in the signal ratio in the repeat runs, not every such curve was filed as active; the % refers to the signal ratio)
Chain of Estrogen receptor beta (Homo sapiens) (Q92731 whole entry, looked up): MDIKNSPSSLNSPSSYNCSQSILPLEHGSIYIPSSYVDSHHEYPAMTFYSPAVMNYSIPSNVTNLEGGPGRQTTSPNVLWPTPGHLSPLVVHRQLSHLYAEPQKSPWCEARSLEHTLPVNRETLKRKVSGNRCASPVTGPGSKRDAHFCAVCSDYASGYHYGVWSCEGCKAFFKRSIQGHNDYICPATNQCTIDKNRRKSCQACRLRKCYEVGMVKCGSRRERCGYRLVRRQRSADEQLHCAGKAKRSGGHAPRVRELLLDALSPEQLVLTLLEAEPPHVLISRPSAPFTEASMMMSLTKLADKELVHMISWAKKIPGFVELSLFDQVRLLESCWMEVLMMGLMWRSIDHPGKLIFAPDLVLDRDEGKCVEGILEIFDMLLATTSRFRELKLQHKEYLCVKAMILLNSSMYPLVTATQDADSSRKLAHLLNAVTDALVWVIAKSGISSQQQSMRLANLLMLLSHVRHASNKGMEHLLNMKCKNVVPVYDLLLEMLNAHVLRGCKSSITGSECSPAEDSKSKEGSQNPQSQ
How it was run: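 Reporter cells (HEK293T, ER-beta-UAS-bla) receive compounds or DMSO after a 6 hr pre-incubation. They then incubate 16 hr at 37C/5% CO2, and fluorescence from LiveBLAzer B/G substrate is measured after 2 hours at room temperature.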

[19] = biological target: Estrogen receptor beta (Homo sapiens) (UniProt Q92731); test: qHTS assay to identify small molecule antagonists of the estrogen receptor beta (ER-beta) signaling pathway (AID 1259378; active = well fitted inhibition curve with a large enough effect in the signal ratio in the repeat runs, not every such curve was filed as active; the % refers to the signal ratio)
How it was run: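 ER-beta-UAS-bla HEK293T cells in 2% charcoal-stripped FBS medium treated with compound plus 1nM final 17-beta-estradiol for 16 hr at 37C. Beta-lactamase reporter read by FRET substrate fluorescence after 2 hours at room temperature.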

[20] = qHTS assay to identify small molecule phospholipidosis (PLD) inducers (AID 1259344; active = well fitted curve in the direction sought with a large enough effect; an effect the other way counts as inactive or inconclusive)
How it was run: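 Image-based: LipidTOX Red pit count/intensity per well and per cell; HepG2, 24 h compound at 37 C, PFA fixation, Hoechst counterstain.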

Measured: Potency

COC(=O)C(C)O (stereo not given)
inactive: [1] | [2] | [3] | [4] | [5] | [6] | [7] | [8] | [9] | [10] | [11] | [12] | [13] | [14] | [15] | [16]

CCCC(CCC)(C(=O)OCC)C(=O)OCC
inactive: [1] | [2] | [3] | [4] | [5] | [6] | [7] | [8] | [17] | [18] | [9] | [10] | [11] | [12] | [13] | [14] | [15] | [16]

OCCN(CCO)c1ccccc1
inactive: [1] | [2] | [3] | [4] | [5] | [6] | [7] | [8] | [17] | [9] | [10] | [11] | [12] | [13] | [16]

Nc1cccc(S(=O)(=O)O)c1
inactive: [1] | [2] | [4] | [5] | [6] | [7] | [8] | [17] | [19] | [9] | [10] | [12] | [13] | [14] | [15] | [16]

COC(C)CCO (stereo not given)
inactive: [1] | [2] | [4] | [5] | [6] | [7] | [8] | [17] | [9] | [10] | [11] | [12] | [14] | [16]

CC1=C(CC(=O)O)c2cc(F)ccc2/C1=C\c1ccc(S(C)(=O)=O)cc1
inactive: [1] | [2] | [3] | [20] | [4] | [5] | [7] | [8] | [18] | [9] | [11] | [12] | [13]

Cc1ccsc1C(=CCCN1CCC[C@@H](C(=O)O)C1)c1sccc1C
inactive: [1] | [2] | [20] | [4] | [5] | [6] | [7] | [8] | [17] | [18] | [19] | [9] | [10] | [11] | [12] | [13] | [15] | [16]

NC(=O)NS(=O)(=O)c1ccc(Cl)cc1
inactive: [1] | [2] | [4] | [5] | [6] | [7] | [8] | [17] | [9] | [10] | [11] | [12] | [13] | [14] | [16]
